Read-out in assay [1]: Interleukin-8 (IL8), CXCL8 (gene 3576)
The assay is described as follows: BSK_CASM3C_IL8: BioMAP Diversity Plus: CASM3C Assay for Interleukin-8 (IL8) Biomarker Activity (AID 2283042).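 Note: IL-8 protein level quantified by ELISA.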 As to conditions: primary human coronary artery smooth muscle cells; actives raise or lower the signal.

Read-out in assay [2]: Human Leukocyte Antigen - DR isotype (HLADR), HLA-DRA (gene 3122)
Nature of the assay: BSK_CASM3C_HLADR: BioMAP Diversity Plus: CASM3C Assay for Human Leukocyte Antigen - DR isotype (HLADR) Biomarker Activity (AID 2283043).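 Note: cell-surface HLA-DR protein level quantified by ELISA.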 As to conditions: primary human coronary artery smooth muscle cells; actives raise or lower the signal.

Read-out in assay [3]: Macrophage colony-stimulating factor (MCSF), CSF1 (gene 1435)
The assay is described as follows: BSK_CASM3C_MCSF: BioMAP Diversity Plus: CASM3C Assay for Macrophage colony-stimulating factor (MCSF) Biomarker Activity (AID 2283044).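 Note: M-CSF protein amount quantified by ELISA after 24 h exposure.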 As to conditions: primary human coronary artery smooth muscle cells; actives raise or lower the signal.

Read-out in assay [4]: Low-density lipoprotein receptor (LDLR), LDLR (gene 3949)
The assay is described as follows: BSK_CASM3C_LDLR: BioMAP Diversity Plus: CASM3C Assay for Low-density lipoprotein receptor (LDLR) Biomarker Activity (AID 2283045).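 Note: LDLR protein level on the cell surface quantified by ELISA.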 As to conditions: primary human coronary artery smooth muscle cells; actives raise or lower the signal.

Read-out in assay [5]: Monocyte Chemoattractant Protein-1 (MCP1), CCL2 (gene 6347)
The assay is described as follows: BSK_CASM3C_MCP1: BioMAP Diversity Plus: CASM3C Assay for Monocyte Chemoattractant Protein-1 (MCP1) Biomarker Activity (AID 2283046).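 Note: MCP-1 level quantified by ELISA 24 h after dosing.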 As to conditions: primary human coronary artery smooth muscle cells; actives raise or lower the signal.

The nature of assay [6]: BSK_CASM3C_Proliferation: Cell Proliferation Assessment in the BioMAP Diversity Plus: CASM3C Assay (AID 2283047).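 Note: sulforhodamine B total protein stain as relative cell number at 560 nm; sub-confluent cells exposed 48 h before staining; fitted both ways against DMSO so gain or loss of cell number.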 As to conditions: primary human coronary artery smooth muscle cells.
Read-out in assay [7]: Monokine induced gamma interferon (MIG), CXCL9 (gene 4283)
The assay is described as follows: BSK_CASM3C_MIG: BioMAP Diversity Plus: CASM3C Assay for Monokine induced gamma interferon (MIG) Biomarker Activity (AID 2283048).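 Note: MIG protein level measured by ELISA.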 As to conditions: primary human coronary artery smooth muscle cells; actives raise or lower the signal.

Read-out in assay [8]: serum amyloid A (SAA), SAA1 (gene 6288)
The assay is described as follows: BSK_CASM3C_SAA: BioMAP Diversity Plus: CASM3C Assay for serum amyloid A (SAA) Biomarker Activity (AID 2283049). As to conditions: primary human coronary artery smooth muscle cells; actives raise or lower the signal.

Assay [9] is described as follows: BSK_CASM3C_SRB: Viability Assessment in the BioMAP Diversity Plus: CASM3C Assay (AID 2283050).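 Note: total protein by SRB staining as cytotoxicity measure in parallel cultures; cells exposed to compound for 24 h.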 As to conditions: primary human coronary artery smooth muscle cells.
Read-out in assay [10]: Thrombomodulin, THBD (gene 7056)
Nature of the assay: BSK_CASM3C_Thrombomodulin: BioMAP Diversity Plus: CASM3C Assay for Thrombomodulin Biomarker Activity (AID 2283051).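 Note: thrombomodulin protein level measured by ELISA 24 h after dosing.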 As to conditions: primary human coronary artery smooth muscle cells; actives raise or lower the signal.

Read-out in assay [11]: Tissue Factor, F3 (gene 2152)
Nature of the assay: BSK_CASM3C_TissueFactor: BioMAP Diversity Plus: CASM3C Assay for Tissue Factor Biomarker Activity (AID 2283052).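 Note: cell surface tissue factor protein level read by ELISA.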 As to conditions: primary human coronary artery smooth muscle cells; actives raise or lower the signal.

Read-out in assay [12]: Interferon-gamma inducible Protein 10 (IP10), CXCL10 (gene 3627)
The assay is described as follows: BSK_hDFCGF_IP10: BioMAP Diversity Plus: hDFCGF Assay for Interferon-gamma inducible Protein 10 (IP10) Biomarker Activity (AID 2283053). As to conditions: primary human foreskin fibroblasts; actives raise or lower the signal. Summed up: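 IP-10 levels, quantified by ELISA, are taken from human foreskin fibroblast cultures 24 h after chemical treatment, with DMSO serving as negative control and baseline for bidirectional analysis.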

Read-out in assay [13]: Urokinase-type plasminogen activator receptor (uPAR), PLAUR (gene 5329)
Nature of the assay: BSK_CASM3C_uPAR: BioMAP Diversity Plus: CASM3C Assay for Urokinase-type plasminogen activator receptor (uPAR) Biomarker Activity (AID 2283054).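 Note: cell-surface uPAR protein level quantified by ELISA.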 As to conditions: primary human coronary artery smooth muscle cells; actives raise or lower the signal.

Read-out in assay [14]: Vascular cell adhesion molecule 1 (VCAM1), VCAM1 (gene 7412)
The assay is described as follows: BSK_CASM3C_VCAM1: BioMAP Diversity Plus: CASM3C Assay for Vascular cell adhesion molecule 1 (VCAM1) Biomarker Activity (AID 2283055).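 Note: VCAM-1 protein level quantified by ELISA on the cells.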 As to conditions: primary human coronary artery smooth muscle cells; actives raise or lower the signal.

Read-out in assay [15]: Collagen III, COL3A1 (gene 1281)
Nature of the assay: BSK_hDFCGF_CollagenIII: BioMAP Diversity Plus: hDFCGF Assay for Collagen III Biomarker Activity (AID 2283056). As to conditions: primary human foreskin fibroblasts; actives raise or lower the signal. Summed up:
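Human foreskin primary fibroblasts were exposed to test chemicals for 24 h, after which collagen III was quantified by ELISA. Activity was fitted bidirectionally against DMSO as negative control and baseline.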

Read-out in assay [16]: Epidermal growth factor receptor (EGFR), EGFR (gene 1956)
The assay is described as follows: BSK_hDFCGF_EGFR: BioMAP Diversity Plus: hDFCGF Assay for Epidermal growth factor receptor (EGFR) Biomarker Activity (AID 2283057). As to conditions: primary human foreskin fibroblasts; actives raise or lower the signal. Summed up:
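Measured by ELISA: EGFR levels on primary human foreskin fibroblasts 24 h after chemical treatment, analysed relative to DMSO with bidirectional fitting.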

Read-out in assay [17]: Interleukin-8 (IL8), CXCL8 (gene 3576)
The assay is described as follows: BSK_hDFCGF_IL8: BioMAP Diversity Plus: hDFCGF Assay for Interleukin-8 (IL8) Biomarker Activity (AID 2283058). As to conditions: primary human foreskin fibroblasts; actives raise or lower the signal. Summed up: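 hDFCGF human dermal fibroblasts; 24 h chemical exposure; IL-8 by ELISA; bidirectional curve fit vs DMSO baseline; gain or loss of signal scored.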

The nature of assay [18]: BSK_hDFCGF_Proliferation: Cell Proliferation Assessment in the BioMAP Diversity Plus: hDFCGF Assay (AID 2283059).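 Note: curves fitted for both rise and fall of signal versus DMSO baseline.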 As to conditions: primary human foreskin fibroblasts. Summed up:
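This proliferation readout used SRB total-protein staining of human foreskin fibroblasts […], normalized to DMSO with bidirectional curve fitting.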

Assay [19] is described as follows: BSK_hDFCGF_SRB: Viability Assessment in the BioMAP Diversity Plus: hDFCGF Assay (AID 2283061).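 Note: cells exposed to compound for 24 h before the read.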 As to conditions: primary human foreskin fibroblasts. The method in brief: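 Human foreskin primary fibroblasts were treated with compound and assessed 24 h after dosing. Total protein was measured by sulforhodamine B staining (0.1% SRB after 10% TCA fixation, 560 nm read) as a cytotoxicity marker, with bidirectional fitting against DMSO baseline.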

Read-out in assay [20]: Macrophage colony-stimulating factor (MCSF), CSF1 (gene 1435)
The assay is described as follows: BSK_hDFCGF_MCSF: BioMAP Diversity Plus: hDFCGF Assay for Macrophage colony-stimulating factor (MCSF) Biomarker Activity (AID 2283060). As to conditions: primary human foreskin fibroblasts; actives raise or lower the signal. The method in brief: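 Human foreskin primary fibroblasts were treated with test chemical for 24 h, and M-CSF was then measured by ELISA. Data were fitted bidirectionally against DMSO as the negative control and activity baseline.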

SMILES strings stand for the structures. Where “and” joins values, the source holds several entries; their conditions need not be identical. Equal values may be shown once. Calls of active or inactive are those of the source. Rule for the calls: active = hit-call score of the fitted dose curve at least 0.9, where 1 is the maximum; inactive = score below 0.9.

As a reminder, the AC50 is the concentration giving half of the maximal activity seen. For `C=C(C)C(=O)OCC(CC)(COC(=O)C(=C)C)COC(=O)C(=C)C`, the result in assay [1], in assay [2], in [3], in assay [4], in assay [6] and in assay [7] was inactive. In addition, the result in assay [8], in [9], in assay [10], in assay [13], in assay [14] and in [15] was inactive. The result in assay [17] was inactive. Moreover, the half-maximal activity concentration (AC50) in [5] is 4.8 µM (active); in [11] it was 8.08 µM (active); in assay [12] it was 33.8 µM (active); in assay [16], 31.7 µM (active); in assay [18], 26.5 µM (active); in [19], 32.1 µM (active).

With `O=C(Nc1ccc2c(O)c(N=Nc3ccc(N=Nc4ccc(S(=O)(=O)O)cc4)cc3)c(S(=O)(=O)O)cc2c1)c1ccccc1`, the outcome in assay [1], in assay [2], in assay [3], in assay [4], in assay [5] and in [6] was inactive. In addition, the result in [7], in assay [8], in assay [9], in assay [10], in assay [11] and in assay [13] was inactive. Further, the outcome in [14], in assay [15], in assay [16], in assay [17] and in assay [18] was inactive. The AC50 is 25.5 µM (active) and 36.2 µM (active) in assay [12]; 35.3 µM (active) in [19].

Regarding `CC(C)(C)CC(C)(C)c1ccc(OCCOCC[N+](C)(C)Cc2ccccc2)cc1`, the AC50 in [1] was 7.3 µM (active); in assay [2], 6.1 µM (active); in assay [3] it was 7.89 µM (active); in assay [4], 8.21 µM (active); in assay [5], 8.03 µM (active); in assay [6], 7.66 µM (active). The half-maximal activity concentration (AC50) is 9.51 µM (active) in [7]; 5 µM (active) in assay [8]; 7.54 µM (active) in assay [9]; 6.62 µM (active) in [10]; 5 µM (active) in [11]; 8.05 µM (active) in assay [12]. Further, the AC50 was 7.34 µM (active) in assay [13]; 8.31 µM (active) in [14]; 2.22 µM (active) in assay [15]; 5 µM (active) in assay [17]; 0.496 µM (active) in [18]; 6.6 µM (active) in [19]. Besides, the result in assay [16] was inactive.

As for `COc1ccc(CCN2CCC(Nc3nc4ccccc4n3Cc3ccc(F)cc3)CC2)cc1`, the outcome in [1], in assay [2], in assay [3], in assay [5], in assay [7] and in assay [8] was inactive. Further, the outcome in assay [9], in assay [10], in assay [11], in assay [12], in assay [13] and in [14] was inactive. Further, the result in [16], in assay [17] and in [19] was inactive. The AC50 was 1.54 µM (active) in assay [4]; 8.02 µM (active) in [6]; 5 µM (active) in assay [15]; 5.42 µM (active) in assay [18]; 7.49 µM (active) in [20].

For `O=C1OC[C@H](Cc2cccc(O)c2)[C@H]1Cc1cccc(O)c1`, the result in [1], in assay [2], in [3], in assay [4], in [5] and in [6] was inactive. In addition, the outcome in [7], in assay [8], in assay [9], in assay [10], in assay [11] and in assay [12] was inactive. Further, the outcome in [13], in assay [14], in assay [15], in assay [16], in assay [17] and in assay [18] was inactive. Besides, the result in assay [19] was inactive.

Regarding `IC(I)I`, the outcome in assay [1], in [2], in assay [3], in [4], in assay [5] and in [6] was inactive. The result in assay [7], in assay [8], in [9], in assay [10], in assay [11] and in assay [12] was inactive. Besides, the outcome in [14], in assay [15], in [16], in assay [17], in assay [18] and in assay [19] was inactive. Besides, in [13], the concentration at half-maximal activity (AC50) is 0.584 µM (active).

For the origin of these results see PubChem BioAssay (EPA / NIEHS).
